Measured values reported in PubChem BioAssay.
The source made the active and inactive calls.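 Rule for the calls, unless noted: active = fluorescence slope higher than the sample average by over 3 SD (cut at about -0.22 in these data, passing the limit was not always enough); inactive = the rest.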

What was measured:
[1] = inhibitors of TNFa-induced NFkB p65 translocation, primary screen, imaging, HUVEC, MLSMR starter and 10KST1 sets (AID 438;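 active = inhibition above 20% together with a positive visual image hit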;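 note: compound added about 3h40 before a 20 min TNFalpha stimulation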;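 for inhibition: signal is the nuclear over cytoplasmic p65 intensity ratio per well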); conditions: HUVEC TNFa-induced p65 nuclear translocation; cell count: measured here: nuclei count (cytotoxicity indicator), at 2.08 µM; inhibition: at 2 µM, stronger effect = higher value, 0% TNFa-plus-vehicle, 100% no-TNFa wells
[2] = inhibitors of mutant huntingtin aggregation, primary screen, imaging, exon1htt(103Q)mCFP cells, high-content imaging (AID 483;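 active = visual image review flags a hit and inhibition of aggregation exceeds 20%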;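 note: compound exposure lasted 3 days before fixation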;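 for nuclei count: percent of the per-plate median nuclei count of sample wells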); conditions: exon1htt(103Q)mCFP cell line, aggregate imaging, at 2 µM; inhibition of aggregation: stronger effect = higher value; nuclei count: measured here: cell count, toxicity
[3] = inhibitors of E-selectin induction by TNFa, primary screen, imaging, HUVEC, immunofluorescence, MLSMR starter and 10KST1 sets (AID 487;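 active = visually confirmed hit in the image check and inhibition above 20%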;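 for inhibition: signal is fraction of cell area covered by stained E-selectin grains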;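 for nuclei count: 100% = median nuclei count of all wells on the same plate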); conditions: HUVEC TNFalpha-induced E-selectin immunofluorescence imaging, at 2 µM; inhibition: stronger effect = higher value; nuclei count: measured here: cell number, toxicity
[4] = biological target: Voltage-gated potassium channel subunit beta-2 (Rattus norvegicus) (UniProt P62483); assay: KvBeta enzyme negative modulators, primary screen, biochemical, NADPH fluorescence (AID 622); conditions: recombinant KvBeta, 4-cyanobenzaldehyde reduction, at 10 µM, stronger effect = higher value;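 note: slope of raw intensity against log time taken from 70 to 1610 s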
Sequence of Voltage-gated potassium channel subunit beta-2 (Rattus norvegicus) (P62483 whole entry, looked up): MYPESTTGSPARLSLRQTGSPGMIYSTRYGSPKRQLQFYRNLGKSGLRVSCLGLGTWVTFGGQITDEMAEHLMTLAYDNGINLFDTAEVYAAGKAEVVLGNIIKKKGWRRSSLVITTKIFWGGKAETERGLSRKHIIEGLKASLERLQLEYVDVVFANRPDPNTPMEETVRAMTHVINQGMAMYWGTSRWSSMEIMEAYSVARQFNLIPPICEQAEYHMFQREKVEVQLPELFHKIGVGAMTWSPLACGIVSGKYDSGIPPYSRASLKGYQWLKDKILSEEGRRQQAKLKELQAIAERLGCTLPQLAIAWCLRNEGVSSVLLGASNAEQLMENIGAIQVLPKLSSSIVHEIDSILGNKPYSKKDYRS

[5] = biological target: Voltage-gated potassium channel subunit beta-2 (Rattus norvegicus) (UniProt P62483); assay: KvBeta positive modulators, primary screen, biochemical, NADPH fluorescence (AID 623;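 active = NADPH fluorescence slope more negative than the mean of all samples by about 3 SD, 99.7% confidence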;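 note: fluorescence intensity change per second fitted from 20 to 320 s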); conditions: Recombinant KvBeta, NADPH fluorescence decrease slope, 10 min; at 10 µM; stronger effect = lower value
[6] = biological target: Alpha-2C adrenergic receptor (Homo sapiens) (UniProt P18825); assay: modulators of alpha2C/GIRK thallium flux, primary screen, cell-based, HEK293 alpha2C/GIRK1/2 (AID 624;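 active = fluorescence slope after compound addition differing from the mean of all screened samples at 99.7% confidence, in either direction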;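 note: slope of fluorescence ratio to pre-addition baseline per second over 15 to 24 s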); conditions: thallium flux BTC fluorescence, at 10 µM, actives lie on both sides
Sequence of Alpha-2C adrenergic receptor (Homo sapiens) (P18825 whole entry, looked up): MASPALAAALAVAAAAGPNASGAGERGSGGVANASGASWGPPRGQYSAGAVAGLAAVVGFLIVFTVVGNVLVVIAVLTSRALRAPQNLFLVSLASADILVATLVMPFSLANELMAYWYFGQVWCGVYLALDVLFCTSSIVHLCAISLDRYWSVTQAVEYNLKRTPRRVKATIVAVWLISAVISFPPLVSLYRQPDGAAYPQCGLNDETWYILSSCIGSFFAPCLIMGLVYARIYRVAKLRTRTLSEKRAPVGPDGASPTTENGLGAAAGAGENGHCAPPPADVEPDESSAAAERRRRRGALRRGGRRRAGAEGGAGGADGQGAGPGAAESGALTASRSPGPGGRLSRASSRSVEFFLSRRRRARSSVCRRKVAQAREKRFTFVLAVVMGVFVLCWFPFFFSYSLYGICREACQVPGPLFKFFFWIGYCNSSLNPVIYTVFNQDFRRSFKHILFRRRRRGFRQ

[7] = inhibitors of Sendai virus-induced IRF3 signaling, primary screen, TLR/RLR signaling modifier project, cell-based, Sendai virus stimulus, luciferase, 10K MLSCN set (AID 602276;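 active = inhibition at or above 50% at 10 µM; inactive = inhibition below 50%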;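 note: firefly luciferase from ISG56 promoter only with Renilla not read in this screen; 0% = Sendai virus plus DMSO and 100% = medium plus DMSO without virus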); conditions: HEK293 RL24 IRF3 luciferase reporter, at 10 µM, stronger effect = higher value
[8] = inhibitors of poly I:C-induced TLR3 signaling, primary screen, cell-based, poly I:C stimulus, luciferase, 10K MLSCN set (AID 602277;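 active = inhibition of the reporter signal at or above 50%; inactive = inhibition below 50%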); conditions: HEK293-TLR3 RL24 IRF3 luciferase reporter, at 10 µM, stronger effect = higher value

SMILES | cell count [1] | inhibition [1] | inhibition of aggregation [2] | nuclei count [2] | inhibition [3] | nuclei count [3] | fluorescence slope [4] | NADPH fluorescence slope [5] | slope [6] | inhibition [7] | inhibition [8]
CC1=C(C(=O)Nc2ccccc2C)C2(CCCC2)C(C(N)=O)C(=O)N1 (stereo unspecified) | 683 | 0% (inactive) | -25.1% (inactive) | 99% | -126% (inactive) | 106% | -0.483 (inactive) | -4.6e-05 (inactive) | 0.0058 (inactive) | 13.6% (inactive) | 17.8% (inactive)
Cc1ccc(-n2ncc(C(=O)N3CCc4ccccc4C3)c2NC(=O)c2ccco2)cc1C | 425 | 10.2% (inactive) | -0.3% (inactive) | 100% | 0.3% (inactive) | 114% | -0.415 (inactive) | -9.8e-05 (inactive) | 0.00658 (inactive) | 2.03% (inactive) | 20.1% (inactive)
Cc1ccc(OCC(O)CN2C(=O)NC(C)(C)C2=O)cc1C (stereo unspecified) | 673 | -2.9% (inactive) | -21.4% (inactive) | 107% | -19.6% (inactive) | 112% | -0.537 (inactive) | -2.6e-05 (inactive) | 0.00799 (inactive) | 5.76% (inactive) | 24.9% (inactive)
Cc1ccc(CCC(=O)Nc2ccc(S(N)(=O)=O)cc2)o1 | 543 | 0% (inactive) | -16.3% (inactive) | 111% | -67.7% (inactive) | 99.7% | -0.614 (inactive) | 5.3e-06 (inactive) | 0.00583 (inactive) | -2.49% (inactive) | 2.2% (inactive)
OC(COc1ccc2ccccc2c1)CN1CCOCC1 (stereo unspecified) | 780 | 4.7% (inactive) | 3.4% (inactive) | 83% | -44.7% (inactive) | 95.6% | -0.441 (inactive) | -8.9e-05 (inactive) | 0.00562 (inactive) | 3.23% (inactive) | 11.9% (inactive)
CCOC(=O)C1CCN(c2c(N3CCCCCC3)c(=O)c2=O)CC1 | 897 | -0.9% (inactive) | -6.8% (inactive) | 98.7% | -84.4% (inactive) | 112% | -0.581 (inactive) | -4.7e-05 (inactive) | 0.0057 (inactive) | 8.92% (inactive) | 28.8% (inactive)
CC(=O)N(C)C1(c2nnnn2CCOC(=O)Nc2cccc3ccccc23)CCCC1 | 600 | -8.2% (inactive) | 31.6% (inactive) | 98.9% | -99.1% (inactive) | 105% | -0.61 (inactive) | -5.7e-05 (inactive) | 0.00458 (inactive) | 13% (inactive) | 21.8% (inactive)
CCSc1nnc2c(n1)OC=Nc1ccc(Br)cc1-2 | 262 | -12.8% (inactive) | 20.4% (inactive) | 62.3% | -24.2% (inactive) | 84.5% | -0.38 (inactive) | -3.3e-05 (inactive) | 0.00298 (inactive) | 15.5% (inactive) | 20.5% (inactive)
O=C(c1ccc2c(c1)[nH]c(=S)n1c3ccccc3nc21)N1CCN(c2ncccn2)CC1 | 515 | 4.8% (inactive) | -5.1% (inactive) | 105% | -28.7% (inactive) | 114% | -0.347 (inactive) | -1.3e-05 (inactive) | 0.00281 (inactive) | 13.2% (inactive) | 19.4% (inactive)
CC(=O)N(C(C)=O)c1c(C#N)c(C)n(-c2ccccc2)c1C(=O)c1ccccc1 | 430 | 8.5% (inactive) | 4.6% (inactive) | 102% | 24.1% (inactive) | 110% | -0.503 (inactive) | -3.8e-05 (inactive) | 0.00413 (inactive) | 27% (inactive) | 26.6% (inactive)
Nc1ccc(C(=O)OCCCc2nc3ccccc3[nH]2)cc1 | 366 | -2.2% (inactive) | 10.5% (inactive) | 95.7% | 9% (inactive) | 92.5% | -0.589 (inactive) | -5.8e-05 (inactive) | 0.00614 (inactive) | -17.1% (inactive) | -17.7% (inactive)
Cc1cccc(CN2CCC(CNC(=O)C3CCCN(S(=O)(=O)c4cnc[nH]4)C3)CC2)c1 (stereo unspecified) | 706 | -12.2% (inactive) | 10.2% (inactive) | 106% | -61.1% (inactive) | 125% | -0.518 (inactive) | -3.2e-05 (inactive) | 0.0058 (inactive) | 18.8% (inactive) | 27.2% (inactive)
NC(=O)c1ccccc1NC(=O)CN1CCOCC1 | 658 | -24.7% (inactive) | -45.9% (inactive) | 124% | -46.9% (inactive) | 105% | -0.492 (inactive) | -3.8e-05 (inactive) | 0.00501 (inactive) | 21.2% (inactive) | 20.7% (inactive)
CC(C)OC(=O)CSc1nc2cccnc2n1C1CCCCC1 | 267 | -9.7% (inactive) | -18.5% (inactive) | 78.8% | -25.1% (inactive) | 106% | -0.592 (inactive) | -5.3e-05 (inactive) | 0.00357 (inactive) | 11.2% (inactive) | 17.9% (inactive)
Cn1c(=O)c2c(nc(NCCCO)n2C/C=C/c2ccccc2)n(C)c1=O | 401 | -1.8% (inactive) | 1.8% (inactive) | 112% | -45.2% (inactive) | 153% | -0.336 (inactive) | 9.8e-06 (inactive) | 0.004 (inactive) | 22.3% (inactive) | 34.2% (inactive)
COC(=O)c1cc(=O)nc2sc(-c3cccs3)nn12 | 349 | 5.5% (inactive) | 4.7% (inactive) | 100% | -73.7% (inactive) | 105% | -0.463 (inactive) | -2.2e-05 (inactive) | 0.006 (inactive) | 12.6% (inactive) | 29.9% (inactive)
Cc1nn(C(=O)c2cc3sccc3[nH]2)c(C)c1C | 574 | -11.9% (inactive) | 0.1% (inactive) | 95.1% | -65.4% (inactive) | 104% | -0.416 (inactive) | -2.7e-05 (inactive) | 0.00333 (inactive) | -8.25% (inactive) | -82.9% (inactive)
O=C(CCN1C(=O)COc2ccccc21)N1CCN(c2ccccn2)CC1 | 690 | -8.6% (inactive) | -0.4% (inactive) | 101% | -176% (inactive) | 132% | -0.591 (inactive) | 5.1e-07 (inactive) | 0.00618 (inactive) | 10.4% (inactive) | 14.6% (inactive)
COc1cccc(Cn2c(-c3nonc3N)nc3ccccc32)c1 | 306 | -4.8% (inactive) | -97% (inactive) | 1.8% | -97% (inactive) | 113% | -0.556 (inactive) | -8.2e-05 (inactive) | 0.00614 (inactive) | 7.76% (inactive) | 57.2% (active)
O=C(CC(C(=O)N1CCc2ccccc21)n1ccnc1)NCc1cccnc1 (stereo unspecified) | 655 | -2.2% (inactive) | 23.5% (inactive) | 122% | -67% (inactive) | 119% | -0.446 (inactive) | 9.2e-07 (inactive) | 0.00564 (inactive) | 10.8% (inactive) | 20.7% (inactive)
CCC(C(=O)O)n1c(C(F)(F)F)nc2ccccc21 (stereo unspecified) | 717 | -29.6% (inactive) | 4.1% (inactive) | 103% | -6.3% (inactive) | 108% | -0.558 (inactive) | -2.1e-05 (inactive) | 0.00512 (inactive) | 7.44% (inactive) | 14.4% (inactive)
Cc1ccc(C2=N/C(=C/N3CCOCC3)C(=O)O2)cc1 | 302 | 3.3% (inactive) | 14% (inactive) | 96.4% | 8.3% (inactive) | 98.9% | -0.512 (inactive) | -2.4e-05 (inactive) | 0.00711 (inactive) | -49.1% (inactive) | -197% (inactive)
O=C(OCCN(CCOC(=O)c1ccncc1)S(=O)(=O)c1cccs1)c1ccncc1 | 888 | 10.8% (inactive) | -22.1% (inactive) | 110% | -180% (inactive) | 123% | -0.581 (inactive) | 1e-05 (inactive) | 0.00486 (inactive) | 7.42% (inactive) | 11.5% (inactive)
CC(=O)N(C(C)=O)c1cccc2c(N(C(C)=O)C(C)=O)cccc12 | 450 | -10.7% (inactive) | 26.2% (inactive) | 44.9% | -28.6% (inactive) | 87.9% | -0.431 (inactive) | -5.3e-05 (inactive) | 0.00429 (inactive) | 12.7% (inactive) | 31.6% (inactive)
COc1ccc(/C(O)=C2/C(=O)C(=O)N(CCCN(C)C)C2c2ccc(Cl)cc2)cc1OC (stereo unspecified) | 332 | 4.5% (inactive) | -28.5% (inactive) | 122% | -11.6% (inactive) | 112% | -0.527 (inactive) | -3.6e-05 (inactive) | 0.00513 (inactive) | 12.7% (inactive) | 10.6% (inactive)
COc1ccc(OC)c(S(=O)(=O)NCCC2=CCCCC2)c1 | 677 | -3.6% (inactive) | -18.8% (inactive) | 91.5% | 16.5% (inactive) | 95% | -0.486 (inactive) | -4.4e-05 (inactive) | 0.00446 (inactive) | -1.71% (inactive) | 24.3% (inactive)
